From PubChem BioAssay AID687001 (Broad Institute, 2013)
Entries with a potency or affinity are not part of this list. Calls of active or inactive are those of the source.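 Rule for the calls: active = signal-lowering compounds whose fitted half-maximal concentration is at or below twice the top tested dose in every run; inconclusive = runs disagree, flat 30 to 70% inhibition, or poor curve fit; inactive = the rest.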

Target: Protein S100-A4 (Homo sapiens) (UniProt P26447)
Assay: S100A4-myosin IIA binding inhibitor potency, dose response, biochemical, fluorescence polarization, cherry-picked hits (AID 687001)
Conditions: FP, S100A4/TAMRA-myosin IIA peptide binding; series mostly up to 11 µM

Sequence of Protein S100-A4 (Homo sapiens) (P26447 whole entry, looked up): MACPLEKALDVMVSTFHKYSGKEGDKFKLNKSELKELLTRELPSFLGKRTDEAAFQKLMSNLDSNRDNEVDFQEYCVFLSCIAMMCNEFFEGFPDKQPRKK

outcome, inactive:
O=C(O)c1ccccc1SCCS(=O)(=O)c1ccc(Cl)cc1Cl, CON(C)S(=O)(=O)c1cccc(C(=O)Nc2cccc(S(=O)(=O)NC3=NCCCCC3)c2)c1, COc1ccc(S(=O)(=O)Nc2ccc3c(c2)CC(=O)N([C@H](C)CO)C[C@H](C)[C@@H](CN(C)CC2CC2)O3)cc1, Cn1nc(C(F)(F)F)c(-c2ccc(Br)cc2)c1NC(=O)C1CCC1C(=O)O (centres undefined), O=C(Nc1nnc([C@H]2C[C@H](O)[C@@H](CO)O2)s1)c1cccc(Oc2ccccc2)c1, Cn1cc(SCC(=O)NC2CCCC2)c2ccccc21, CC(=O)N1CCCCN2[C@H](CO)[C@H](c3ccc(C#Cc4ccccc4F)cc3)[C@@H]2C1, O=C(C[C@H]1C[C@@H]2c3cc(NC(=O)c4cccnc4)ccc3O[C@@H]2[C@H](CO)O1)NCc1ccncc1, CO[C@@H]1CN(C)C(=O)c2ccc(NC(=O)c3ccc(F)cc3)cc2OC[C@H](C)N(C(=O)CC2CC2)C[C@H]1C, C=CCSc1n[nH]c(-c2cccs2)n1, Cc1cc(-c2nc(C)c(-c3nnc(SCC(=O)Nc4ccc(Cl)cc4)n3C)s2)no1, CC(C)NC(=O)Nc1ccc2c(c1)C(=O)N([C@H](C)CO)C[C@@H](C)[C@H](CN(C)S(=O)(=O)c1ccccc1)OCCCC[C@@H](C)O2, CC(C)CC#Cc1cnc2c(c1)C(=O)N([C@H](C)CO)C[C@@H](C)[C@H](CN(C)S(C)(=O)=O)O2, COc1ccccc1NC(=O)N1CC(=O)N2[C@H](CO)[C@H](c3ccc(-c4ccc(F)cc4)cc3)[C@@H]2C1, COc1ccc(CN2C(=O)c3ccccc3C2c2nnnn2Cc2ccccc2)cc1OC (centres undefined), CCN1CCN(c2ccc(N3CCN(S(=O)(=O)c4ccc(C)c([N+](=O)[O-])c4)CC3)nn2)CC1, CCCNC(=O)Nc1ccc2c(c1)OC[C@H](C)N(C(=O)C1CC1)C[C@H](C)[C@@H](OC)CN(C)C2=O, CC(=O)Nc1ccccc1-c1nc2cc(C#N)c(C#N)cc2[nH]c1=O, O=C(C1CCCC1)N1CCCCN2[C@H](CO)[C@@H](c3ccc(C#CC4(O)CCCC4)cc3)[C@H]2C1, O=C(C[C@H]1CC[C@H](NC(=O)Nc2ccccc2F)[C@@H](CO)O1)NCc1ccc(-c2ccccc2)cc1, O=C(c1ccc2c(c1)OCO2)N1CC(=O)N2[C@@H](CO)[C@H](c3ccc(C#Cc4ccccc4)cc3)[C@@H]2C1, CO[C@@H]1CN(C)C(=O)c2ccc(NC(=O)c3ccc4c(c3)OCO4)cc2OC[C@@H](C)N(Cc2ccc3c(c2)OCO3)C[C@H]1C, C[C@@H]1CCCCO[C@@H](CN(C)CC2CCCCC2)[C@@H](C)CN([C@H](C)CO)C(=O)c2cc(NS(=O)(=O)c3cn(C)cn3)ccc2O1, CC(C)(C)[C@H]1COC(=O)CC/C=C\C[C@H](CC(=O)N(CCO)Cc2ccccc2)C(=O)N1, CCn1c(=S)sc2c(=O)n(CC(=O)Nc3ccc(C(C)=O)cc3)c(C)nc21, C[C@@H]1CN([C@@H](C)CO)C(=O)c2cccc(NC(=O)C3CC3)c2O[C@@H]1CN(C)S(C)(=O)=O, C=C[C@@H]1c2ccccc2N(S(=O)(=O)c2ccc(C)cc2)[C@H](c2ccccc2C(F)(F)F)C1(C#N)C#N, CN(CC(=O)NCC(=O)Nc1ccc(F)cc1)CC(=O)Nc1ccc(Cl)c(C(F)(F)F)c1, C[C@@H]1CN([C@H](C)CO)S(=O)(=O)c2ccc(C3=CCCCC3)cc2O[C@@H]1CN(C)Cc1cncnc1, CN1C(C(=O)Nc2ccc(OC(F)(F)F)cc2)=CC(c2ccco2)=NS1(=O)=O, Cn1cnc(CCNC(=O)C[C@@H]2CC[C@H]3[C@@H](COC[C@@H](O)CN3C(=O)C3CC3)O2)c1, COc1cc(OC)c2ccc(=O)oc2c1C(CC(=O)N1CCN(c2ccccc2)CC1)c1ccc2c(c1)OCO2 (centres undefined), NC(=O)NC(Cc1ccccc1)C(=O)NCCCSc1ccccc1 (centres undefined), O=[N+]([O-])c1ccccc1CN1CCN(S(=O)(=O)Cc2ccccc2)CC1, Cc1ccc(NC(=O)CSc2ccc(-c3cccnc3)nn2)cc1, COC(=O)c1ccc(Oc2nc(SC)nc(N(C)C)n2)cc1, COc1ccc(Cl)cc1Cn1c(C)c(C(=O)NCc2ccc(C#N)cc2)sc1=O, Cc1ccc(S(=O)(=O)N(C)C[C@@H]2Oc3c(NC(=O)C4CCCCC4)cccc3C(=O)N([C@H](C)CO)C[C@@H]2C)cc1, Cc1ccccc1S(=O)(=O)NCC[C@H]1CC[C@H](NC(=O)C2CCC2)[C@H](CO)O1
